Bioassay records deposited in PubChem BioAssay by National Center for Advancing Translational Sciences (NCATS).
Hits are enriched below; roughly 2.8% of the tested compounds scored in any of these assays.
Akt phos inh: HTS Assay for Inhibitors of Akt Phophorylation: Primary Screen | AID 651550, 2012 | 360,000 tested, 0.32% active | Neuro2A IGF-stimulated pAkt S473 HTRF, 20 min; hits give low values | activity change, % for hits at 50 µM; in the data active means activity change below about -80%; inconclusive means mostly about -51% to -80%; further: on the % scale 0 is the no-effect control and ±100 the full control effect
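Neuro2A cells (4,500/well, DMEM with 0.5% FBS) were treated with compound at a single 50 µM final concentration, stimulated with 6 nM IGF for 20 min at 37 °C, and lysed. Phospho-Akt Ser473 was read by HTRF as 665/615 ratio ×10^4.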
RGS4 inh: Inhibitors of Regulator of G Protein Signaling (RGS) 4: qHTS; 390,000 tested, 0.039% active; Potency, µM (series often up to 114 µM), inactives show at the top dose activity change, negative = inhibition, actives largely listed as inhibitors; Regulator of G-protein signaling 4 (Homo sapiens), P49798; AID 504845, 2011; Transcreener GDP fluorescence polarization, RGS4-accelerated GTP hydrolysis; active means well fitted inhibition curve with a large enough effect; inconclusive means small, poorly fitted or top-dose-only effect; inactive means no such curve, though single readings can be large or run the other way; further: potency means the concentration at half of the fitted maximal effect; on the % scale 0 is the no-effect control and ±100 the full control effect; nearly all actives have a fitted effect of over 75% in size
Target sequence (P49798 whole entry, looked up): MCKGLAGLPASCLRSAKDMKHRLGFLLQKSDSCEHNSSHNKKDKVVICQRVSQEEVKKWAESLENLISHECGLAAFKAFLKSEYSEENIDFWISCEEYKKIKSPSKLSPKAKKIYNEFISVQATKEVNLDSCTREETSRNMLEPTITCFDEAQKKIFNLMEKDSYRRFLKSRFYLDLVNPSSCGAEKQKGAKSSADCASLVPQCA
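MLSMR compounds (23 nl, pin-transferred) preincubated 10 min at room temperature with a 500nM (2x) first reagent, then RGS4 at 900nM (2x) plus Transcreener GDP mix added; fluorescence polarization (620/688 nm) read before and after 90 min at 30 °C.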
D3 ag: qHTS of D3 Dopamine Receptor Agonist: qHTS; D3R DiscoveRx beta-arrestin cells, luminescence, 90 min; max activation, %; 410,000 tested, 0.58% active; AID 652048, 2013; in the data active means max activation above about 30%; further: 0% is about no effect
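Agonist-mode cell screen: cells plated at 1500/well and incubated overnight at 37 °C, then exposed to library compounds for 90 min at 37 °C. Detection reagent was added for 30–60 min at room temperature, and luminescence was read.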
LDHA block: qHTS assay for inhibitors of human lactate dehydrogenase | L-lactate dehydrogenase A chain (Homo sapiens), P00338 | purified LDHA, NADH/diaphorase-resazurin fluorescence; hits give low values | activity change, % (values are at about 110 or 230 µM) | 480,000 tested, 0.15% active; in the data active means activity change below about -30%; inconclusive means mostly about -25% to -30%;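 further: plate controls were DMSO wells for no effect and wells without enzyme for full effect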
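Human LDH5 at 2 nM final in Tris HCl pH 7.4 with 0.06 mM NADH and 0.2 mM pyruvate, reacted 5 minutes at room temperature. Remaining NADH coupled via diaphorase/resazurin; resorufin fluorescence read at 0 and 20 minutes, normalized to enzyme-free and DMSO wells.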
PI4K2A block: qHTS for small molecular inhibitors of PI4K2A. Phosphatidylinositol 4-kinase type 2-alpha (Homo sapiens), Q9BTU6. purified PI4K2A, ADP-Glo luminescence, 1 h; hits give low values. activity change, negative = inhibition, % at 76.9 µM. 420,000 tested, 0.13% active; in the data active means activity change below about -50%; inconclusive means mostly about -30% to -49%;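 further: -100% = wells without enzyme as full effect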
Target sequence (Q9BTU6 whole entry, looked up): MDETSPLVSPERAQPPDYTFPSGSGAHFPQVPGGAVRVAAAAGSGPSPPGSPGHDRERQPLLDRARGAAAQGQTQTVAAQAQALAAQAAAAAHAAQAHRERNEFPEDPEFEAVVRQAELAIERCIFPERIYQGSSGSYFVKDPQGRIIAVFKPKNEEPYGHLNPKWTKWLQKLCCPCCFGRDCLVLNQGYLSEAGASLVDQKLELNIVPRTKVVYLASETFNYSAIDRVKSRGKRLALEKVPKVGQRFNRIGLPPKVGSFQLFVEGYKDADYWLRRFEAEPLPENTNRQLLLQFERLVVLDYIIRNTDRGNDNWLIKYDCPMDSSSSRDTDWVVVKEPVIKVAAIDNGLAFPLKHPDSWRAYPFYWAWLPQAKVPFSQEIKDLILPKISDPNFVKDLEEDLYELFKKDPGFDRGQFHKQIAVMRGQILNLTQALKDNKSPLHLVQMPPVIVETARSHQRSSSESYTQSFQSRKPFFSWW
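ADP-Glo luminescence measured ADP generated by PI4K2A enzyme (4 ug/mL before mixing) with 1.2 mM PI substrate (pre-mix) and 300 microM ATP (pre-mix). Tris pH7.5 buffer with MgCl2, Triton X-100; 1 h reaction at ambient temperature.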
D3 antag: qHTS of D3 Dopamine Receptor Antagonist: qHTS | D3R cells, DiscoveRx beta-arrestin luminescence, antagonist mode; hits give low values | max response, negative = inhibition, % | 360,000 tested, 2.5% active | AID 652054, 2013; in the data active means max response below about -50%; inconclusive means no clear call, values can overlap the other calls; further: on the % scale 0 is the no-effect control and ±100 the full control effect
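Cells plated overnight at 1500 cells/well, then exposed to library compounds with dopamine controls for 90 minutes at 37 degrees C. DiscoveRx reagent added for 30–60 minutes at room temperature; luminescence read, quantitative HTS format.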
* = called active by the depositor; i = inactive; u = inconclusive; x = no result shown.

SMILES | Akt phos inh | RGS4 inh | D3 ag | LDHA block | PI4K2A block | D3 antag
CCCc1cc(=O)oc2c(C)c(OC(C)C(=O)NCc3cccnc3)ccc12 (stereo not drawn) | x | x | x | 9 | x | x
Cc1ccc(-c2nc(CC(=O)NCc3ccccc3F)cs2)o1 | x | x | x | -17 | x | x
CCOc1ccccc1-c1nc(-c2ccc(NC(=O)Cc3ccc(OC)cc3)cc2)no1 | i | -37% | 7 | -1 | -2 | 3
O=C(/C=C/c1ccco1)Nc1ccc(Oc2ccc(Cl)cc2)cc1 | -108%* | -43% | 7 | -2 | 25 | -4
CCc1[nH]nc2c1C(c1ccc(Br)s1)C(C#N)=C(N)O2 (stereo not drawn) | i | u | -2 | 1 | -16 | -56*
O=C1C2CCCCN2C(=O)N1CCCCN1CCN(c2cccc(Br)c2)CC1 (stereo not drawn) | i | -5% | -4 | 0 | 2 | -80*
Cc1cc(NS(=O)(=O)c2ccc(NC(=O)Nc3cccc(Cl)c3)cc2)no1 | i | 14% | 4 | -14 | -5 | -55*
CC(=O)N1CCN(c2cc(N3CCCC3)c(F)cc2[N+](=O)[O-])CC1 | i | 36% | -20 | 2 | -8 | -8
O=[N+]([O-])c1cc(Cl)ccc1N1CCCC1 | i | 1% | -4 | 2 | 0 | -2
Cc1ccc2nc(-c3ccc(NC(=O)COc4c(C)ccc(C)c4C)cc3)sc2c1 | x | 5% | 1 | -8 | 3 | x
CC(=O)Oc1ccc([C@@H]2COc3c(ccc4c3C=CC(C)(C)O4)C2)c(OC(C)=O)c1 | i | -5% | 38* | -9 | 1 | 27
COc1cc(/C=C/c2ccc3cccc(OC)c3n2)c(OC(C)=O)c([N+](=O)[O-])c1 | i | -6% | -9 | 0 | -5 | -53*
Cc1cccc(-c2cc(C(=O)Nc3nccs3)c3ccccc3n2)c1 | x | x | x | 5 | x | x
Cc1cc(F)ccc1-c1cc(C(=O)NCc2cc(C(F)(F)F)cc(C(F)(F)F)c2)[nH]n1 | i | x | 0 | -8 | -1 | -8
CN(C(=O)c1ccc(N2CCOCC2)c([N+](=O)[O-])c1)C1CCCCC1 | i | -30% | -13 | -1 | -1 | u
CSc1ccc(CN2CCC(C)(Oc3ccccc3F)C2)cc1 (stereo not drawn) | i | x | -11 | -1 | 1 | -57*
CCOc1cccc(CNC2CCCCC2)c1 | x | x | x | -3 | x | x
COC(=O)C1CCN(CCCOc2ccc(CN3CCN(c4ccc([N+](=O)[O-])cc4)CC3)cc2)CC1 | i | 71% | 32* | -7 | -3 | u
O=C(Nc1cccc(Br)c1)c1ccc(CN2CCc3ccccc3C2)cc1 | i | 32% | -16 | -11 | 5 | -56*
COc1ccc(CN2CCC(C(=O)c3ccc(F)cc3)CC2)cc1 | i | -15% | -21 | -2 | 3 | -120*
COc1cccc(C(=O)Nc2ccc(C(=O)O)cc2)c1 | i | 31% | -2 | -8 | -64* | -3
c1ccc(Cn2nnnc2C(c2cccs2)N2CCc3ccccc3C2)cc1 (stereo not drawn) | x | 2% | -11 | -3 | 13 | -69*
CCCOC(=O)NC(CC)COC(=O)Nc1cc(C)ccc1C (stereo not drawn) | i | 3% | -6 | -4 | -4 | -87*
Cc1nc2nc(CC(=O)Nc3ccccc3)nn2c(C)c1Cc1ccc(Cl)cc1 | x | x | x | -6 | x | x
CCc1cc(C(=O)NNC(=S)NCC2CCCO2)cs1 (stereo not drawn) | i | -12% | -2 | -4 | -7 | -53*
SMILES | Akt phos inh | RGS4 inh | D3 ag | LDHA block | PI4K2A block | D3 antag
O=C(OCCN1CCN(c2ncc(C(F)(F)F)cc2Cl)CC1)c1ccc(F)cc1 | x | 6% | -20 | -1 | 7 | u
COc1ccc(C(=O)Nc2nc(N3C(=O)c4ccccc4C3=O)n(-c3ccccc3)n2)cc1 | i | 0% | -6 | 7 | -14 | -91*
Cc1cc(Br)ccc1OCCNCc1ccccc1 | i | 16% | -10 | -18 | -1 | -70*
CCOCc1ccc(CNC(=O)c2nccnc2N)cc1 | x | x | x | -1 | x | x
Cn1cnc2c1c(=O)n(CC(=O)N1CC(C(=O)N3CCCCC3)Oc3ccccc31)c(=O)n2C (stereo not drawn) | x | x | x | 3 | x | x
COc1cc(C2CC(=O)N(c3sc4c(c3C#N)CCCC4)C3=C2C(=O)CCC3)cc(OC)c1OC (stereo not drawn) | x | x | x | -6 | x | x
Cc1ccc(C)c(NC(=O)CSc2nnc(CSc3nc(C)cc(C)n3)n2Cc2ccco2)c1 | -91%* | 17% | 2 | -4 | -2 | -3
Cn1c(SCCN2CCCCC2)nnc1-c1ccccc1Br | i | -34% | -4 | u | 4 | -63*
CC(C)NC(=O)c1sc2nc(-c3cccs3)cc(-c3cccs3)c2c1N | -94%* | -36% | 1 | 3 | 1 | u
CC(C)C[C@H]1CNC(=O)C(=O)N1C[C@H](C)NC(=O)Cc1ccccc1 | i | 21% | -29 | -12 | -3 | -52*
CCC(C)c1ccc(O)c(NC(=S)NC(=O)c2cccnc2)c1 (stereo not drawn) | i | -36% | -41 | -3 | 1 | -63*
COc1ccc(Oc2coc3cc(OCc4ccc([N+](=O)[O-])cc4)ccc3c2=O)cc1 | x | x | x | -2 | x | x
CCC(C)Sc1cccc(-c2nc3cc(C)ccn3c2NCc2ccccc2)c1 (stereo not drawn) | i | -28% | 77* | 6 | -4 | 39
CCCN[C@H]1CCc2nc(N)sc2C1 | i | -16% | 88* | -3 | 4 | 5
Cc1ccc(-c2cnc(CCC(=O)NC(C)c3ccco3)o2)cc1 (stereo not drawn) | x | x | x | 2 | x | x
COc1ccc(CN2CCN(CCCc3ccccc3)C(CCO)C2)cc1OC (stereo not drawn) | i | 12% | -12 | -7 | -2 | -2
CCc1ccccc1NC(=O)c1cnn2c1NC(C(=O)O)=CC2c1ccccc1OC (stereo not drawn) | x | x | x | 4 | x | x
COc1ccc(C(=O)NC(=S)Nc2cccnc2)cc1[N+](=O)[O-] | i | -42% | -16 | -3 | 2 | 0
O=C(O)c1ccc(Cl)c(S(=O)(=O)Nc2ccccc2C(=O)Nc2ccc(Cl)cc2)c1 | i | -11% | -13 | -38* | -5 | -19
COc1cc(-c2csc(N3CCOCC3)n2)cc(OC)c1OC | i | -13% | -13 | -1 | 12 | 10
Cc1oc2c(C)c3oc(=O)c(CCC(=O)N4C[C@H]5C[C@@H](C4)c4cccc(=O)n4C5)c(C)c3cc2c1C | i | 14% | -4 | -6 | 1 | 8
